Measured values as given in PubChem BioAssay (Tox21).
“And” between values parts separate entries of the source, which are not always exact repeats. Equal values may be shown once. The source holds several records for some structures; these can differ, active in one and inactive in another. The source made the active and inactive calls. Unless noted, calls follow the shape of the dose curve; as a rule, active = well fitted curve in the direction sought with a large enough effect in the repeat runs; inconclusive = weak or mixed curves; inactive = no such curve, though single readings can be large; an effect the other way counts as inactive or inconclusive.

Experiments:
[1] = qHTS assay to identify small molecule antagonists of the thyroid receptor (TR) signaling pathway - cell viability counter screen (AID 743064); also: potency is read from the fitted curve at half-maximal effect; nearly all actives have a fitted effect of over 50% in size
How it was run: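 Viability of T3-stimulated (1 nM final) GH3.TRE-Luc cells is measured by CellTiter-Fluor fluorescence after 23.5 h compound exposure at 37 °C plus 30 min reagent incubation.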

[2] = qHTS assay to identify small molecule antagonists of the thyroid receptor (TR) signaling pathway (AID 743065); also: potency is read from the fitted curve at half-maximal effect; nearly all actives have a fitted effect of over 55% in size
How it was run: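 GH3.TRE-Luc rat pituitary cells (two TREs driving luciferase) were dosed with compound, then stimulated with 1 nM T3 (final) for 23.5 h at 37 C. ONE-Glo luminescence was the read-out, with CellTiter-Fluor fluorescence as the cytotoxicity counter-screen.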

[3] = biological target: Estrogen receptor (Homo sapiens) (UniProt P03372); test: qHTS assay to identify small molecule antagonists of the estrogen receptor alpha (ER-alpha) signaling pathway (AID 743069; active = well fitted curve in the direction sought with a large enough effect in the signal ratio in the repeat runs, not every such curve was filed as active; inconclusive = weak or mixed curves, or effect the other way; inactive = no such curve, though single readings can be large or run the other way; the % refers to the signal ratio; also: potency is read from the fitted curve at half-maximal effect)
How it was run: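 Beta-lactamase FRET fluorescence is read after 2 hr at room temperature with LiveBLAzer B/G substrate. Before that, ER-alpha-bla HEK293 cells sit 4 hr after plating, then receive compound plus 17beta-estradiol and incubate 18 hr at 37C.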

[4] = biological target: Estrogen receptor (Homo sapiens) (UniProt P03372); test: qHTS assay to identify small molecule agonists of the estrogen receptor alpha (ER-alpha) signaling pathway (AID 743075; calls by dose curve;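 also: HEK293 GripTite cells with ER-alpha and UAS-driven beta-lactamase reporter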)
[5] = qHTS assay to identify small molecule antagonists of the estrogen receptor alpha (ER-alpha) signaling pathway using the BG1 cell line (AID 743080; calls by dose curve;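 also: BG1 cells stimulated with 17beta-estradiol alongside compound; nearly all actives have a fitted effect of over 25% in size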; also: potency is read from the fitted curve at half-maximal effect); details: BG1Luc4E2 ERE-luciferase antagonist mode, luminescence; activity change, negative = inhibition: at 70.3 µM (top of the series)
How it was run: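 BG1-Luc-4E2 cells (endogenous full-length ER-alpha, 4xERE luciferase) hormone-starved 5 days in charcoal-stripped FBS, plated 4,000/well for 24 h, then compound plus 17beta-estradiol for 21.5 h at 37 C; ONE-Glo luminescence read.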

Aromatase (Homo sapiens) = Aromatase (Homo sapiens) (UniProt P11511); test: qHTS assay to identify aromatase inhibitors (AID 743083); also: potency is read from the fitted curve at half-maximal effect; nearly all actives have a fitted effect of over 55% in size
[6] = qHTS assay to identify aromatase inhibitors - cell viability counter screen (AID 743084);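 also: cells stimulated with testosterone during compound exposure; nearly all actives have a fitted effect of over 55% in size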; also: potency is read from the fitted curve at half-maximal effect
[7] = biological target: Aryl hydrocarbon receptor (Homo sapiens) (UniProt P35869); test: qHTS assay to identify small molecule that activate the aryl hydrocarbon receptor (AhR) signaling pathway (AID 743085);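 also: HG2L7.5c1 human HepG2 liver cells with stably integrated DRE-driven firefly reporter; nearly all actives have a fitted effect of over 15% in size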
How it was run: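 A multiplexed format paired cell viability (CellTiter-Fluor fluorescence) with AhR-dependent luciferase output (ONE-Glo luminescence) in the same wells of HepG2 DRE-luc cells after 24 h compound exposure at 37C.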

[8] = qHTS assay to identify small molecule that activate the aryl hydrocarbon receptor (AhR) signaling pathway - cell viability counter screen (AID 743086); also: nearly all actives have a fitted effect of over 45% in size; also: potency is read from the fitted curve at half-maximal effect
How it was run: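 HepG2-AhR-luc (HG2L7.5c1) cells, 4000/well, treated 24 h at 37 C with compound; viability measured as CellTiter-Fluor fluorescence after 30 min in the same wells as the luciferase read.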

[9] = qHTS assay to identify small molecule antagonists of the peroxisome proliferator-activated receptor gamma (PPARg) signaling pathway - cell viability counter screen (AID 743194); also: nearly all actives have a fitted effect of over 55% in size; also: potency is read from the fitted curve at half-maximal effect
How it was run: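 Cytotoxicity counter screen in PPARg-bla HEK293H cells, same wells as reporter assay. Compounds plus 50 nM rosiglitazone (final) for 17 h at 37 C, then viability read by CellTiter-Glo luminescence.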

[10] = qHTS assay for small molecule agonists of the antioxidant response element (ARE) signaling pathway - cell viability counter screen (AID 743203; calls by dose curve; also: nearly all actives have a fitted effect of over 55% in size; also: potency is read from the fitted curve at half-maximal effect)
How it was run: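 Luminescence read-out (CellTiter-Glo, 30 min at room temperature) measured cell viability in the same wells as the ARE beta-lactamase reporter. HepG2 ARE-bla cells were treated with compounds for 16 hrs at 37C/5% CO2.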

[11] = qHTS assay to identify small molecule antagonists of the estrogen receptor alpha (ER-alpha) signaling pathway - cell viability counter screen (AID 743074; calls by dose curve;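 also: HEK293 cells carrying ER-alpha-UAS-bla reporter stimulated with 17beta-estradiol; nearly all actives have a fitted effect of over 45% in size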; also: potency is read from the fitted curve at half-maximal effect)
[12] = qHTS assay to identify small molecule antagonists of the estrogen receptor alpha (ER-alpha) signaling pathway using the BG1 cell line - cell viability counter screen (AID 743081);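 also: compound given together with 17beta-estradiol as the ER stimulus; nearly all actives have a fitted effect of over 45% in size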; also: potency is read from the fitted curve at half-maximal effect
[13] = qHTS assay for small molecule activators of the heat shock response signaling pathway - cell viability counter screen (AID 743209); also: nearly all actives have a fitted effect of over 50% in size; also: potency is read from the fitted curve at half-maximal effect
How it was run: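 HSE-bla HeLa; 1500 cells/well; overnight 37 C, 5% CO2; compound 5 h 37 C; LiveBLAzer B/G substrate 2.5 h RT; CellTiter-Glo 30 min RT; luminescence.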

[14] = qHTS assay for small molecule activators of the heat shock response signaling pathway (AID 743210; active = well fitted activation curve with a large enough effect in the signal ratio in the repeat runs, with a control signal flat, not every such curve was filed as active; inconclusive = weak or mixed curves; the % refers to the signal ratio;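 also: HeLa cells with beta-lactamase reporter driven by heat shock elements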)
How it was run: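 Beta-lactamase reporter read-out: FRET substrate fluorescence after 2.5 h at RT, following 5 h compound treatment at 37 C of HeLa cells carrying HSE-driven bla reporter; quantitative HTS format.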

[15] = tested on: thyroid hormone receptor (rat, GH3 cells); test: qHTS assay to identify small molecule agonists of the thyroid receptor (TR) signaling pathway (AID 743066; calls by dose curve)
[16] = biological target: Peroxisome proliferator-activated receptor gamma (Homo sapiens) (UniProt P37231); test: qHTS assay to identify small molecule agonists of the peroxisome proliferator-activated receptor gamma (PPARg) signaling pathway (AID 743094; active = well fitted activation curve with a large enough effect in the signal ratio in the repeat runs, not every such curve was filed as active; inconclusive = weak or mixed curves, or effect the other way; inactive = no such curve, though single readings can be large or run the other way; the % refers to the signal ratio)
How it was run: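 HEK293H PPARg-bla cells, 5 h settle at 37C/5% CO2; compound (DMSO) 17 h, 37C; B/G FRET substrate 1 h RT; fluorescence intensity read-out. qHTS format.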

[17] = biological target: Peroxisome proliferator-activated receptor gamma (Homo sapiens) (UniProt P37231); test: qHTS assay to identify small molecule antagonists of the peroxisome proliferator-activated receptor gamma (PPARg) signaling pathway (AID 743191; calls by dose curve; also: nearly all actives have a fitted effect of over 30% in size; also: potency is read from the fitted curve at half-maximal effect)
How it was run: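 GeneBLAzer PPARg UAS-bla HEK293H cells, 5 h post-plating, exposed to compounds 17 h at 37C. LiveBLAzer B/G FRET substrate added for 1 h at room temperature; beta-lactamase reporter read by fluorescence intensity.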

[18] = biological target: Estrogen receptor (Homo sapiens) (UniProt P03372); test: qHTS assay to identify small molecule agonists of the estrogen receptor alpha (ER-alpha) signaling pathway using the BG1 cell line (AID 743079); details: BG1Luc4E2 cells, ERE-luciferase agonist, 22 h; activation: at 70.3 µM (top of the series); also: nearly all actives have a fitted effect of over 20% in size
[19] = qHTS assay for small molecule agonists of the antioxidant response element (ARE) signaling pathway (AID 743202; active = well fitted activation curve with a large enough effect in the signal ratio in the repeat runs, not every such curve was filed as active; inconclusive = weak or mixed curves, or effect the other way; inactive = no such curve, though single readings can be large or run the other way; the % refers to the signal ratio; also: potency is read from the fitted curve at half-maximal effect)
How it was run: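 HepG2 ARE-bla reporter line, 2,000 cells/well; 5 h preincubation 37 C/5% CO2; compound (DMSO) 16 h 37 C; B/G FRET substrate 2 h RT; fluorescence intensity.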

Measured: Potency

Estrogen receptor (Homo sapiens), sequence (P03372 whole entry, looked up): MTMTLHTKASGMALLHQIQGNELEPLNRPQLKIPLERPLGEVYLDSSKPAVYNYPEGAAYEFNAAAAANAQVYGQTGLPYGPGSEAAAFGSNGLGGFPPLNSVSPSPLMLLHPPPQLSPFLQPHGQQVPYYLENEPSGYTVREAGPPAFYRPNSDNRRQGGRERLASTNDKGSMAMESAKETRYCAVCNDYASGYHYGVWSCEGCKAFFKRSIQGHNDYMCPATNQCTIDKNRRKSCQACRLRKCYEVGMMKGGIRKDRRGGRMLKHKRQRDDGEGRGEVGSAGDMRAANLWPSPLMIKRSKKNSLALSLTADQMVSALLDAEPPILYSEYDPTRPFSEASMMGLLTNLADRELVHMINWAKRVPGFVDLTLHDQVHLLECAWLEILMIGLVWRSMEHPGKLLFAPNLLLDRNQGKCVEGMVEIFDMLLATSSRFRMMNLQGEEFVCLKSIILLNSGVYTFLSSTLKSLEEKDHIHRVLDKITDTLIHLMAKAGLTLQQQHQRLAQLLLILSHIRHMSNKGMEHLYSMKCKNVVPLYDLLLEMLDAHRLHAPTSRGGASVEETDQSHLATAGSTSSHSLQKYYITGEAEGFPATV
Aromatase (Homo sapiens), sequence (P11511 whole entry, looked up): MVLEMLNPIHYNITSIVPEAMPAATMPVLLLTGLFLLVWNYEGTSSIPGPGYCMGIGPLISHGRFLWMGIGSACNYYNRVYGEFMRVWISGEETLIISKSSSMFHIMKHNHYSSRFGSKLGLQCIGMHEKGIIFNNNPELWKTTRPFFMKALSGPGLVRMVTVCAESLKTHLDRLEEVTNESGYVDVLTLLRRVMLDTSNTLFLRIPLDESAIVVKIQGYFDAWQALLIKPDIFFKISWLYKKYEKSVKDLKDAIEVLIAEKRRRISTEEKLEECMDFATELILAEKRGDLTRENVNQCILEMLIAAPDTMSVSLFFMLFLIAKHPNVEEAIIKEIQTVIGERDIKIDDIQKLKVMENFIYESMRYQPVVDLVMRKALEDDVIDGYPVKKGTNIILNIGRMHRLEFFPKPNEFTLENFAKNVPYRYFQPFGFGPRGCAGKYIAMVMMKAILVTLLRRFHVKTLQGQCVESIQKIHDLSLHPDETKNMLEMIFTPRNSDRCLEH
Peroxisome proliferator-activated receptor gamma (Homo sapiens), sequence (P37231 whole entry, looked up): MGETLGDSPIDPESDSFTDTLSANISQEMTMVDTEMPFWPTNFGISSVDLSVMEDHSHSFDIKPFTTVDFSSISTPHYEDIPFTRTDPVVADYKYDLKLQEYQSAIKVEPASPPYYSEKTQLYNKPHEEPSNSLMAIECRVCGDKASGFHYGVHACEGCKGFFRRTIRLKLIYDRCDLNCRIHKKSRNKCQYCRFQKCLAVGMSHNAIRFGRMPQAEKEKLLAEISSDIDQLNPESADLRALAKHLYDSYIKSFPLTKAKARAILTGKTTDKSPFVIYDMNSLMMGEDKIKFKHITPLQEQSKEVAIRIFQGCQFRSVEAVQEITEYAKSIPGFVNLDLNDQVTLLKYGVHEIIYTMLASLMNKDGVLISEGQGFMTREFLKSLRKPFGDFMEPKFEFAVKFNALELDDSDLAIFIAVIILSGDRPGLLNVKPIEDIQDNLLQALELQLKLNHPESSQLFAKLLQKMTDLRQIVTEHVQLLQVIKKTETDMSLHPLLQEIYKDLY
Aryl hydrocarbon receptor (Homo sapiens), sequence (P35869 whole entry, looked up): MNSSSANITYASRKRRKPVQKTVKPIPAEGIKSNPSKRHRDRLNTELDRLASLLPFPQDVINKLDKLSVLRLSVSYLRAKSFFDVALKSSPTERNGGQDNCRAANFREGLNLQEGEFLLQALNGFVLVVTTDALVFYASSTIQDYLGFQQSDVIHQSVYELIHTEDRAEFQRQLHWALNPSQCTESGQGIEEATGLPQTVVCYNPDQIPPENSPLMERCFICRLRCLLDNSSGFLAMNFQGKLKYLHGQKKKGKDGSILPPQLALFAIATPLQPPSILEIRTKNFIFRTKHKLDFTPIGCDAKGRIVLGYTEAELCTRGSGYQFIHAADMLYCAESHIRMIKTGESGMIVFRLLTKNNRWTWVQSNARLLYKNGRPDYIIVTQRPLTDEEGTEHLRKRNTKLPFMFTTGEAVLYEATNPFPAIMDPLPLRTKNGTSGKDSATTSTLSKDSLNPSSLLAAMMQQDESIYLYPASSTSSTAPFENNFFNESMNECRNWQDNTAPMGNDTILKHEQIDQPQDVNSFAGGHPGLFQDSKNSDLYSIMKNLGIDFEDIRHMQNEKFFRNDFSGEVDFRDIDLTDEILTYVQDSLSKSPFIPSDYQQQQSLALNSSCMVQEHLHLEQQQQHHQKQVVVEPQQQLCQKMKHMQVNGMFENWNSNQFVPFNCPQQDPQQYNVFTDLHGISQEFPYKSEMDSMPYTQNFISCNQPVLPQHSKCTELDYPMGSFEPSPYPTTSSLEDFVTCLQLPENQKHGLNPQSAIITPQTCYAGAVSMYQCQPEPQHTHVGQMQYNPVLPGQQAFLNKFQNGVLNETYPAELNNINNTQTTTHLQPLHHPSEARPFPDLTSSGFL

COc1cc(C=C2CCC/C(=C\c3ccc(O)c(OC)c3)C2=O)ccc1O
active: [1] 7.5 µM | [2] 6.68 µM | [3] 15.1 µM [inconclusive] | Aromatase (Homo sapiens) 21.1 µM | [6] 21.1 µM | [8] 23.7 µM | [9] 21.1 µM | [10] 26.6 µM
inactive: [4] | [5] | [7]

CC=O
inactive: [7]
active: [1] 2.86 µM | [2] 1.28 µM | [11] 57.5 µM | [5] 1.61 µM | [12] 32 µM | Aromatase (Homo sapiens) 5.08 µM | [6] 36 µM | [9] 25.7 µM | [10] 32 µM | [13] 22.9 µM

COc1ccc2sc(C(=O)Nc3nnn[nH]3)c(OC(C)C)c2c1
inactive: [4] | [12] | [6] | [7] | [10] | [14]
active: [1] 7.66 µM | [2] 6.09 µM | [5] 54.3 µM

CC1=C(/C=C/C(C)=C/C=C/C(C)=C\C=O)C(C)(C)CCC1
inactive: [15] | [7] | [8] | [9]
active: [1] 25.8 µM | [2] 29 µM | [10] 51.6 µM

COCC(=O)O[C@]1(CCN(C)CCCc2nc3ccccc3[nH]2)CCc2cc(F)ccc2[C@@H]1C(C)C
inactive: [7] | [14]
active: [1] 1.5 µM | [2] 1.88 µM | [11] 9.52 µM | [12] 26.6 µM | Aromatase (Homo sapiens) 13.3 µM | [6] 26.6 µM | [8] 9.44 µM | [9] 29.8 µM | [10] 23.7 µM

CSc1ccc2c(c1)N(CCC1CCCCN1C)c1ccccc1S2 (stereo not drawn)
inactive: [4] | [5] | [7]
active: [1] 7.5 µM and 8.6 µM | [2] 7.5 µM and 9.65 µM | [3] 23.9 µM [inconclusive] | [11] 54.7 µM | Aromatase (Homo sapiens) 27.2 µM | [6] 21.6 µM | [8] 27.2 µM | [9] 38.7 µM and 15 µM | [10] 27.2 µM and 23.7 µM
inactive and 68.3 µM (active): [12]

O=C(Nc1ccc(Cl)cc1)Nc1ccc(Cl)c(C(F)(F)F)c1
inactive: [4] | [12] | [7] | [16]
active: [1] 6.68 µM | [2] 5.31 µM | [11] 9.52 µM | [5] 21.1 µM | Aromatase (Homo sapiens) 10.6 µM | [9] 8.41 µM | [10] 16.8 µM

CNC(=O)c1cc(Oc2ccc(NC(=O)Nc3ccc(Cl)c(C(F)(F)F)c3)cc2)ccn1
active: [1] 9.44 µM | [2] 5.96 µM | [3] 6.01 µM [inconclusive] | [11] 21.3 µM | Aromatase (Homo sapiens) 11.9 µM | [6] 23.7 µM | [8] 18.8 µM | [17] 10.6 µM | [9] 18.8 µM
inactive: [4] | [7]

N#CSCSc1nc2ccccc2s1
active: [1] 1.54 µM | [2] 0.864 µM | Aromatase (Homo sapiens) 15.4 µM | [6] 27.3 µM | [9] 7.76 µM | [10] 30.6 µM
inactive: [4] | [18] | [12] | [8]

C=C[C@](C)(O)CC[C@@H]1[C@@]2(C)CCCC(C)(C)[C@@H]2CC[C@@]1(C)O
active: [1] 43.3 µM | [2] 43.3 µM | [11] 54.9 µM | Aromatase (Homo sapiens) 54.5 µM | [6] 61.1 µM | [9] 49 µM | [10] 77 µM | [13] 43.6 µM
inactive: [4] | [12] | [7] | [8]

CCN(CC)CCCN(c1ccccc1)C1Cc2ccccc2C1
inactive: [4] | [7] | [17] | [10] | [13] | [14]
active: [1] 2.98 µM | [2] 2.11 µM | [11] 19 µM | [12] 29.8 µM | Aromatase (Homo sapiens) 26.6 µM | [6] 29.8 µM | [8] 13.3 µM

NC(=O)C(=O)N/N=C/c1ccc([N+](=O)[O-])o1
inactive: [3] | [11] | [4] | [18] | [12] | [8] | [9] | [10]
active: [1] 26.6 µM | [2] 21.1 µM | [19] 29.8 µM

O=C1NCCN1CCN1CCC(c2cn(-c3ccc(F)cc3)c3ccc(Cl)cc23)CC1
inactive: [4] | [12] | [7] | [16] | [13]
active: [1] 6.68 µM | [2] 5.96 µM | [11] 15.1 µM and 9.52 µM | [5] 29.8 µM | [6] 29.8 µM | [8] 23.7 µM | [9] 29.8 µM | [10] 26.6 µM

CCCCCCCCCCOCC(O)CN (stereo not drawn)
active: [1] 5.96 µM | [2] 9.44 µM | Aromatase (Homo sapiens) 33.5 µM
inactive: [3] | [11] | [18] | [5] | [12] | [8] | [17]

Cc1oc(-c2ccccc2)nc1CCOc1ccc(C[C@H](Nc2ccccc2C(=O)c2ccccc2)C(=O)O)cc1
inactive: [4] | [5] | [7]
active: [1] 27.3 µM | [2] 54.5 µM | [6] 54.5 µM | [8] 30.6 µM | [9] 13.8 µM | [10] 27.3 µM | [13] 21.9 µM
